Laboratory results: PubChem BioAssay
The source made the active and inactive calls.

Tests used:
[1] = binders of probe aFSTL3 on microarray, primary screen, stem cell growth factor project, biochemical, small-molecule microarray, fluorescence 635/667 (AID 1064); settings: higher = more signal;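 also: measures binding of the biotinylated anti-FSTL3 antibody to printed compounds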
[2] = binders from COS7 lysate, DM2A8 probe, primary screen, torsin A project, cell lysate, small-molecule microarray, fluorescence 635/667 (AID 1065); settings: higher = more signal, COS7 lysate expressing mutant human TOR1A
[3] = binders of probe aFGF2 on microarray, primary screen, stem cell growth factor project, biochemical, small-molecule microarray, fluorescence 635/667 (AID 1067); settings: higher = more signal;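 also: measures binding of biotinylated aFGF2 protein to printed compounds on slides; z-score merges feature fluorescence and signal-to-noise across triplicate slides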
[4] = binders of probe aFGF10 on microarray, primary screen, stem cell growth factor project, biochemical, small-molecule microarray, fluorescence 635/667 (AID 1071); settings: higher = more signal;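 also: score merges 667 nm spot intensity and signal to noise from triplicate slides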
[5] = biological target: Neurogenic locus notch homolog protein 2 (Homo sapiens) (UniProt Q04721); experiment: Notch2 binders on small-molecule microarrays, primary screen, biochemical, small-molecule microarray, 635 nm fluorescence, stem cell growth factors (AID 1073); settings: Notch2 binding, higher = more signal
[6] = biological target: Pro-neuregulin-1, membrane-bound isoform (Homo sapiens) (UniProt Q02297); experiment: NRG1 binders on small-molecule microarrays, primary screen, psychiatric disease protein project, biochemical, small-molecule microarray, fluorescence 635/667 (AID 1075); settings: NRG1 binding, 635 nm fluorescence, higher = more signal;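 also: score combines 667 nm spot fluorescence with signal to noise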
Chain of Pro-neuregulin-1, membrane-bound isoform (Homo sapiens) (Q02297 whole entry, looked up, the tested form may be a part, canonical isoform): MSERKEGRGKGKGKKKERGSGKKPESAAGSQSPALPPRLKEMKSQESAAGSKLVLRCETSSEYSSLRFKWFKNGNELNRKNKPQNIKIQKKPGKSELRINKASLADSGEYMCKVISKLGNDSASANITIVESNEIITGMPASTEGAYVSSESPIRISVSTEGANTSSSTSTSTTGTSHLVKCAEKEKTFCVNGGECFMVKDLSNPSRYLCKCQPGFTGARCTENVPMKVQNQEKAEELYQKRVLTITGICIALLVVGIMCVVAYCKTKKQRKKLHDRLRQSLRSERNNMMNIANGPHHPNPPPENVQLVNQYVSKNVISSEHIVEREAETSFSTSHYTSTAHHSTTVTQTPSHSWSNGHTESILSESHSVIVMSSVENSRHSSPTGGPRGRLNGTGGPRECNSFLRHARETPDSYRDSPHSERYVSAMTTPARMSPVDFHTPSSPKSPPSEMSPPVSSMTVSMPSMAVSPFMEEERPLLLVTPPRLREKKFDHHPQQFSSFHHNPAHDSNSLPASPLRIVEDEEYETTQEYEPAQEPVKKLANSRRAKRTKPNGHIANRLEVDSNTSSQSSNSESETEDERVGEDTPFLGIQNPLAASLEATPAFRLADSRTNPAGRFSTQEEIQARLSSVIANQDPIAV

[7] = tested on: Neuregulin-1 EGF-like domain; experiment: binders of neuregulin-1 EGF-like domain, primary screen, biochemical, small-molecule microarray, 635 nm fluorescence (AID 1081); settings: small-molecule microarray binding, higher = more signal;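 also: binding of the protein to compounds printed on small-molecule microarray slides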
[8] = FRG1 promoter luciferase signal modulators, primary screen, FRG1 inhibition for FSHD, cell-based, C2C12 myotubes, firefly/Renilla luciferase, luminescence (AID 1084); settings: higher = more signal, called active from +8 up or from −8 down
[9] = binders of probe aFST on microarray, primary screen, stem cell growth factor project, biochemical, small-molecule microarray, fluorescence 635/667 (AID 1086); settings: higher = more signal;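 also: score merges 667 nm fluorescence with signal-to-noise of each printed compound spot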
[10] = binders of probe aHhip on microarray, primary screen, stem cell growth factor project, biochemical, small-molecule microarray, fluorescence 635/667 (AID 1087); settings: higher = more signal;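 also: score merges spot fluorescence at 667nm with spot signal to noise ratio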
[11] = tested on: PRMT1 (protein arginine N-methyltransferase 1); experiment: PRMT1 binders on small-molecule microarrays, primary screen, biochemical, small-molecule microarray, 635 nm fluorescence (AID 1088); settings: small-molecule microarray binding, higher = more signal;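 also: binding of Prmt1 protein to compounds spotted on small-molecule microarray slides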
[12] = yeast growth modulation, basal conditions, primary screen, YJM789 clinical isolate, OD600, 24 h (AID 1089);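 also: growth of clinical yeast isolate S. cerevisiae YJM 789 seeded 1000 cells per well; test concentration not given here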; settings: S. cerevisiae YJM789 growth, higher = more signal, called active from +8 up or from −8 down
[13] = fission yeast growth modulation, primary screen, strain 972, OD600, 24 h, no modulator (AID 1090);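 also: basal condition with compound alone and no growth modifier present; test concentration not given here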; settings: S. pombe 972 growth, higher = more signal, called active from +8 up or from −8 down
[14] = S. cerevisiae growth modulation with rapamycin, primary screen, strain BY4716, OD600, 96 h (AID 1091); settings: higher = more signal, called active from +8 up or from −8 down; also: test concentration not given here
[15] = biological target: Torsin-1A-interacting protein 2 (Homo sapiens) (UniProt Q8NFQ8); experiment: LULL1 binders on small-molecule microarray, primary screen, cell lysate, human LULL1 lysate, 635/667 nm fluorescence (AID 1092); settings: hLULL1 lysate binding, 635 nm fluorescence, higher = more signal;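 also: probe is lysate of COS7 cells overexpressing human LULL1; score merges per-feature 667 nm fluorescence with signal-to-noise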
Chain of Torsin-1A-interacting protein 2 (Homo sapiens) (Q8NFQ8 whole entry, looked up): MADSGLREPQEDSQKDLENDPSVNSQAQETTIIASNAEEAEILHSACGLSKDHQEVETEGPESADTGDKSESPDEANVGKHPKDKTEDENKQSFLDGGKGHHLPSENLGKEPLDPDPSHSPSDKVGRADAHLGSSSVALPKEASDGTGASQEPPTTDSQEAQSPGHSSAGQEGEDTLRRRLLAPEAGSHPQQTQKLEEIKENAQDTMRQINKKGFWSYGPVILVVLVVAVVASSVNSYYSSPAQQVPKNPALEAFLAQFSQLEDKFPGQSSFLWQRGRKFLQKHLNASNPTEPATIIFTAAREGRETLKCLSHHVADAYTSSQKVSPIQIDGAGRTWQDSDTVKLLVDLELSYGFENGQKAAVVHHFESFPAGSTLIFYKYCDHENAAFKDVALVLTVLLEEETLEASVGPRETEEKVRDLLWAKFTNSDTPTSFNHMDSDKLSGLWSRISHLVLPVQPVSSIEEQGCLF

[16] = E. coli growth modulation, two-sided OD650, primary screen, E. coli filamentation project, strain DRC41, 24 h (AID 1093); settings: OD650, 24 h, higher = more signal, called active from +8 up or from −8 down;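 also: MC1000 strain lacking acrAB efflux and sulA so SOS filamentation is blocked; test concentration not given here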
[17] = small-molecule microarray binders of probe aLefty2, primary screen, biochemical, biotinylated probe, 635/667 nm fluorescence (AID 1094); settings: higher = more signal;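 also: score merges spot fluorescence near 667 nm with spot signal-to-noise ratio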
[18] = tested on: Noggin (protein binding on small-molecule microarray); experiment: Noggin binders on small-molecule microarray, primary screen, biochemical, 635/667 nm fluorescence (AID 1095); settings: 635 nm fluorescence, higher = more signal;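 also: score merges 667 nm feature fluorescence with signal to noise over triplicate slides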
[19] = biological target: Neurogenic locus notch homolog protein 3 (Homo sapiens) (UniProt Q9UM47); experiment: NOTCH3 binders on small-molecule microarray, primary screen, biochemical, 635/667 nm fluorescence (AID 1096); settings: NOTCH3 binding, 635 nm fluorescence, higher = more signal
Chain of Neurogenic locus notch homolog protein 3 (Homo sapiens) (Q9UM47 whole entry, looked up): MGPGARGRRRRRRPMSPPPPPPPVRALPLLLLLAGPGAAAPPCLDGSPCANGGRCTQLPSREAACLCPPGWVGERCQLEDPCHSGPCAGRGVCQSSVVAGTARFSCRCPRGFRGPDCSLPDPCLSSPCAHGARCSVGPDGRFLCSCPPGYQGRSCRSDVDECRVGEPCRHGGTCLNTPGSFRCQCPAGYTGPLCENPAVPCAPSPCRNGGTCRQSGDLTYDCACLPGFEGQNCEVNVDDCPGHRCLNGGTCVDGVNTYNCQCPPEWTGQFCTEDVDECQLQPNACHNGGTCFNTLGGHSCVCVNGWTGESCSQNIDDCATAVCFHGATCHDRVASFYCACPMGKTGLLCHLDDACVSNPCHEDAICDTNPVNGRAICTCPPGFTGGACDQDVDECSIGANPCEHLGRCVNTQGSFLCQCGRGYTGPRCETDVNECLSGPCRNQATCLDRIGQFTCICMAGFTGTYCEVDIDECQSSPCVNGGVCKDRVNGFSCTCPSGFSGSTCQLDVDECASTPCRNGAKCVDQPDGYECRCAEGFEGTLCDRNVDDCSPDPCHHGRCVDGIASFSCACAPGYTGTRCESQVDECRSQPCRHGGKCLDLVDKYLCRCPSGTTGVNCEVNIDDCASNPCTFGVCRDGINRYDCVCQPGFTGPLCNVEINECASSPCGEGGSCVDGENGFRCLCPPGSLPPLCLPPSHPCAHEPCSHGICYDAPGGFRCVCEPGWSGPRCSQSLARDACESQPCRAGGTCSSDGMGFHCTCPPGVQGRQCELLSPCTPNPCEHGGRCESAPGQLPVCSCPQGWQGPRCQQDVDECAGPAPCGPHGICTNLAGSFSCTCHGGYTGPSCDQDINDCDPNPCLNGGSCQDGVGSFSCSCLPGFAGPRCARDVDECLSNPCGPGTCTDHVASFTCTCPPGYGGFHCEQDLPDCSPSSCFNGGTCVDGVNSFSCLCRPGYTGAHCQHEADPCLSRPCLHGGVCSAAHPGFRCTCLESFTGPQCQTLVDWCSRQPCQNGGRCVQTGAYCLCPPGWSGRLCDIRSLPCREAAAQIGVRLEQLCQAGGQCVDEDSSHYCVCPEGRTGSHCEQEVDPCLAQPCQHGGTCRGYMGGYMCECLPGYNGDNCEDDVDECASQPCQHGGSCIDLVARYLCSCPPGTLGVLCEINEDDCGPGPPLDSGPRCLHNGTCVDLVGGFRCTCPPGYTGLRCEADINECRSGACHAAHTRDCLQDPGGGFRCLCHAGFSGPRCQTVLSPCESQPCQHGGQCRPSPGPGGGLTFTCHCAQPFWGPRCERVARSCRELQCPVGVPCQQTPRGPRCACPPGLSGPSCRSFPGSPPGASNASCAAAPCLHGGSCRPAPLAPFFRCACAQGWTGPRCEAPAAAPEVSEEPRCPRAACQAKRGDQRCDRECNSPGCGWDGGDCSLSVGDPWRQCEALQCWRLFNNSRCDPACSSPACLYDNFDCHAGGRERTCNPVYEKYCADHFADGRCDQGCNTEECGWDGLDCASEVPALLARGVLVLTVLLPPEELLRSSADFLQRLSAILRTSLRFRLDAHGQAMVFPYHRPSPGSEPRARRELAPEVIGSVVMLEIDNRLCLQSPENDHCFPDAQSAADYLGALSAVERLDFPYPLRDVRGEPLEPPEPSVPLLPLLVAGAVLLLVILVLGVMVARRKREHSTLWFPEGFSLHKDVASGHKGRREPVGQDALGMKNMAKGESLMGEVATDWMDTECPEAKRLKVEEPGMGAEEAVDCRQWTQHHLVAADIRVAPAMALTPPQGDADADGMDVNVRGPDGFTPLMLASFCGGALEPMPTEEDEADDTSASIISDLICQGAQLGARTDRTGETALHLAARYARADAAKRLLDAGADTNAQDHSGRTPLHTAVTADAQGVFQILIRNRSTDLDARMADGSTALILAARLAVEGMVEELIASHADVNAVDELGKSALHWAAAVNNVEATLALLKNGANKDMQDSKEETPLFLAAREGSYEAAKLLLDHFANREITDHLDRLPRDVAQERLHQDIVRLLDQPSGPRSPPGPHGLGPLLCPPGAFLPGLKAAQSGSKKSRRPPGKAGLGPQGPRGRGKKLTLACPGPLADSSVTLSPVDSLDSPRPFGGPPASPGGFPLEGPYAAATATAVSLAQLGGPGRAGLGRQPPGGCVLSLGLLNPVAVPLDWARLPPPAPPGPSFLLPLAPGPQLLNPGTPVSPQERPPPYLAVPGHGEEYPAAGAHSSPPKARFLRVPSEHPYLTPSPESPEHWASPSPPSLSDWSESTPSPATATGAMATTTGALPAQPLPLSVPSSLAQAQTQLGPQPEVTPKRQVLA

[20] = small-molecule microarray binders of probe aEGFR, primary screen, biochemical, biotinylated probe, 635/667 nm fluorescence (AID 1097); settings: higher = more signal;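 also: probe is a biotinylated anti-EGFR antibody binding compounds printed on slides; score combines fluorescence near 667 nm and signal to noise of each spot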

| SMILES | composite z-score [1] | composite z-score [2] | composite z-score [3] | composite z-score [4] | composite z-score [5] | composite z-score [6] | composite z-score [7] | z-score [8] | composite z-score [9] | composite z-score [10] | composite z-score [11] | z-score [12] | z-score [13] | z-score [14] | composite z-score [15] | z-score [16] | composite z-score [17] | composite z-score [18] | composite z-score [19] | composite z-score [20] |
| --- | --- | --- | --- | --- | --- | --- | --- | --- | --- | --- | --- | --- | --- | --- | --- | --- | --- | --- | --- | --- |
| O=C1N(CCS(=O)(=O)c2ccccc2)Cc2ccccc2[C@@H]2OC(c3ccc(OCCCO)cc3)=N[C@]12CCS(=O)(=O)c1ccccc1 | 0.215 | 0.675 | 0.115 | 0.507 | 1.66 | 1.46 | 1.39 | -2.06 (inactive) | 1.18 | 0.0053 | 1.53 | 2.61 (inactive) | 1.97 (inactive) | 6.29 (inactive) | 3.23 | 0.833 (inactive) | 0.338 | 1.06 | 1.02 | 0.266 |
| COC(=O)[C@@]1(Cc2ccc(F)cc2)[C@H]2c3cc(C(=O)N(C)C)n(Cc4c(CO)[nH]cc(C)c4=O)c3C[C@H]2CN1C(=O)c1ccccc1 | 0.535 | -0.199 | 0.142 | 1.16 | 1.42 | 2.1 | 1.15 | 1.09 (inactive) | 0.255 | -0.0237 | -0.51 | 0.342 (inactive) | -0.392 (inactive) | 0.796 (inactive) | 1.63 | -0.893 (inactive) | 0.378 | -0.115 | -0.032 | 0.297 |
| COCCCNC(=O)[C@@]1(c2ccc([N+](=O)[O-])cc2)CC(=O)N(C(C)C)[C@@H]1c1ccc(CO)cc1 | 0.135 | -0.169 | -0.059 | -0.0621 | -0.588 | -0.714 | 0.539 | 0.195 (inactive) | 0.116 | 0.526 | 0.197 | -0.411 (inactive) | -0.46 (inactive) | -0.363 (inactive) | 0.15 | 0.409 (inactive) | 0.701 | -0.363 | -0.617 | -0.071 |
| COC(=O)[C@@]1(Cc2ccc(OC)cc2)[C@H]2c3cc(C(=O)N4CCCC4)n(Cc4cc(C)n(C)n4)c3C[C@H]2CN1C(=O)c1ccccc1 | 0.404 | 0.0011 | 0.37 | 1.3 | 1.76 | 2.16 | 1.33 | 0.301 (inactive) | 0.821 | 2.67 | 0.481 | -0.102 (inactive) | 1.31 (inactive) | 0.202 (inactive) | 3.85 | -0.265 (inactive) | 0.724 | -0.513 | 1.04 | 0.701 |
| [N-]=[N+]=NCc1ccccc1C[C@]1(C(=O)N2CCOCC2)COC(c2ccc(OCCCO)cc2)=N1 | 0.518 | 0.456 | 0.083 | 0.973 | 0.626 | 1.02 | 1.24 | -2.87 (inactive) | 0.73 | -0.0237 | 1.5 | -0.486 (inactive) | -5.38 (inactive) | 32.4 (active) | 2.39 | 3.3 (inactive) | 0.273 | -0.296 | 0.364 | 0.0706 |
| C=C[C@@H](OC)[C@H](OC(=O)Nc1ccc(OC)cc1)c1ccc(OC)c(O)c1 | 0.54 | -0.998 | -0.087 | -0.624 | -1.06 | -0.401 | 1.23 | 3.56 (inactive) | -0.857 | 0.0505 | -0.391 | 0.239 (inactive) | -0.375 (inactive) | -0.901 (inactive) | 1.04 | 0.234 (inactive) | -0.124 | -0.527 | -0.449 | -0.25 |
| CC(C)N1CC=CC23O[C@@H]4/C=C\CCCOC(=O)C4[C@H]2C(=O)N(CCCCCCO)[C@@H]3C1=O (stereo not given in full) | 0.59 | 0.525 | -0.0924 | 0.716 | -0.602 | 2.01 | 1.03 | 0.163 (inactive) | -0.302 | 0.139 | 0.529 | 0.226 (inactive) | -2.03 (inactive) | -0.331 (inactive) | 3.18 | 2 (inactive) | -0.121 | -1.26 | -0.112 | -0.152 |
| COCCOC(=O)N1C(=O)[C@@]2(c3cc(C#CCCO)ccc31)[C@H](C(N)=O)[C@H]1C(=O)O[C@H](c3ccccc3)[C@H](c3ccccc3)N1[C@@H]2c1ccc(OCCO)cc1 | -0.0241 | 0.657 | -0.0202 | 0.48 | 1.43 | 1.1 | 1.17 | 0.478 (inactive) | 0.439 | -0.0994 | 1.54 | 1.94 (inactive) | 0.63 (inactive) | 2.82 (inactive) | 3.02 | -0.187 (inactive) | -0.161 | 0.632 | 0.992 | 0.0754 |
| C=C(COC)C(=O)CC[C@H](OC(=O)c1cccnc1)c1ccc(CO)o1 | -0.403 | -0.049 | -0.124 | 0.842 | 0.574 | 0.57 | 1.12 | 0.292 (inactive) | 0.34 | -0.0994 | 1.33 | -1.26 (inactive) | -0.292 (inactive) | -0.35 (inactive) | 0.103 | -0.252 (inactive) | -0.132 | 1.1 | 1.02 | -0.0313 |
| COC(=O)C1N=C(c2ccc(OCCCO)cc2)N(c2ccccc2)O1 (stereo not given) | 0.397 | 0.148 | -0.0189 | 1.17 | 1.54 | 1.1 | 0.913 | 2.35 (inactive) | 0.897 | -0.317 | 0.433 | -0.686 (inactive) | -1.16 (inactive) | -0.417 (inactive) | 2.07 | 0.267 (inactive) | 0.156 | 0.981 | 0.698 | 0.271 |
